Data on 40 molecules can be found in the supplement of paper PMC8975748.

Structures can show the parent of a compound that is named as a salt.

In the assay the test system is Saccharomyces cerevisiae BY4741 SeMeCo community. Briefly: z-score of subpopulation abundance vs DMSO median, subpopulation auxotrophic for UM; higher = larger share of this subpopulation than in DMSO controls. Conditions: 10 µM; 24 h; SM minimal medium; subpopulation (auxotrophy): UM. As for the experimental part: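 Fluorescent four-plasmid SeMeCo (self-establishing metabolically cooperating S. cerevisiae BY4741 community; plasmids pH-mRuby2, pL-mWasabi, pU-eCFP, pM-TagRFP657) was grown 24 h in minimal SM medium with each Selleck FDA-approved drug at 10 µM in 384-well plates. Cells were fixed and imaged by high-content confocal microscopy. For each auxotrophic subpopulation (and the prototroph), a z-score gives the deviation from the DMSO vehicle-control population median.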
Take `NC12CC3CC(CC(C3)C1)C2` [Amantadine HCl]: the “z-score of subpopulation abundance” value is -0.27. The figure for `CN1C(C(=O)Nc2ccccn2)=C(O)c2sc(Cl)cc2S1(=O)=O` [Lornoxicam] is 0.21. As for `C[C@@H](NCCCc1cccc(C(F)(F)F)c1)c1cccc2ccccc12` [Cinacalcet HCl], the “z-score of subpopulation abundance” value is -0.3. Turning to `O=C(Nc1c(Cl)cncc1Cl)c1ccc(OC(F)F)c(OCC2CC2)c1` [Roflumilast], the “z-score of subpopulation abundance” value turned out to be 0.24. As to `Cn1cc(C(=O)[C@@H]2CCc3[nH]cnc3C2)c2ccccc21` [Ramosetron Hydrochloride], the “z-score of subpopulation abundance” value amounted to 0.33.

Take `COc1ccc2[nH]c([S@@+]([O-])Cc3ncc(C)c(OC)c3C)nc2c1` [NEXIUM (esomeprazole magnesium)]: the “z-score of subpopulation abundance” value is -1.82. In the case of `CC(C)COc1ccc(CNC(=O)N(Cc2ccc(F)cc2)C2CCN(C)CC2)cc1` [Pimavanserin], the “z-score of subpopulation abundance” value was -0.58. `CO/N=C(\C(=O)N[C@@H]1C(=O)N2C(C(=O)OC(C)OC(C)=O)=C(COC(N)=O)CS[C@H]12)c1ccco1` (stereo not given in full) [Cefuroxime axetil]: the “z-score of subpopulation abundance” value was 0.26. Turning to `CN(C)C[C@@H]1CCn2cc(c3ccccc32)C2=C(C(=O)NC2=O)c2cn(c3ccccc23)CCO1`, the “z-score of subpopulation abundance” value is -0.29. With `O=C(Cn1cnnn1)N[C@@H]1C(=O)N2C(C(=O)O)=C(CSc3nncs3)CS[C@H]12` [Ceftezole] the figure was -0.37. For the molecule `Cc1nc2n(c(=O)c1CCN1CCC(c3noc4cc(F)ccc34)CC1)CCCC2O` (stereo not given) [Paliperidone], the “z-score of subpopulation abundance” value was determined as 0.49. Consider `CN1CCN(C2=Nc3cc(Cl)ccc3Nc3ccccc32)CC1` [Clozapine], for which the “z-score of subpopulation abundance” value amounted to 0.28. For `COC1C(O)CC(=O)OC(C)CC=CC=CC(OC2CCC(N(C)C)C(C)O2)C(C)CC(CC=O)C1OC1OC(C)C(OC2CC(C)(O)C(O)C(C)O2)C(N(C)C)C1O` (stereo not given) [Spiramycin], the “z-score of subpopulation abundance” value amounted to 0.4. As for `Cc1cc(CC(C)CC(C)(C)C)n(O)c(=O)c1` (stereo not given) [Piroctone Olamine], the “z-score of subpopulation abundance” value was 6.25.

For the molecule `COC(=O)C1=C(C)NC(C)=C(C(=O)OC(C)(C)CN(C)CCC(c2ccccc2)c2ccccc2)C1c1cccc([N+](=O)[O-])c1` (stereo not given) [Lercanidipine], the “z-score of subpopulation abundance” value is -0.89.

For `C[C@@H]1CC(=O)NN=C1c1ccc(NN=C(C#N)C#N)cc1` [Levosimendan], the “z-score of subpopulation abundance” value is 0.05. For `NC(=O)c1cnccn1` [Pyrazinamide], the “z-score of subpopulation abundance” value was 1.23. With `CC[C@@]1(O)C(=O)OCc2c1cc1n(c2=O)Cc2cc3cc(O)ccc3nc2-1` [(S)-10-Hydroxycamptothecin] the figure was -0.98; with `CN[C@@H]1[C@@H](O[C@H]2O[C@H](CO)[C@@H](N)[C@H](O)[C@H]2O)OC2C[C@@H](N)[C@@H](O[C@H]3[C@H](O)[C@@H](O)[C@H](N)C[C@@H]3N)OC2[C@@H]1O` (stereo not given in full) [Apramycin Sulfate], 0.56. On to `CC(C[N+](C)(C)C)OC(N)=O` (stereo not given) [Bethanechol chloride], for which the “z-score of subpopulation abundance” value was -0.21. With `O=C(NCCO[N+](=O)[O-])c1cccnc1` [Nicorandil] the figure was -0.61; with `Oc1cccc(O)c1` [Resorcinol], -0.77. For the molecule `Clc1ccc(C(Cn2ccnc2)OCc2ccc(Sc3ccccc3)cc2)c(Cl)c1` (stereo not given) [Fenticonazole Nitrate], the “z-score of subpopulation abundance” value was -3.35. `OCCOc1ccc(/C(=C(/CCCl)c2ccccc2)c2ccccc2)cc1` [Ospemifene]: the “z-score of subpopulation abundance” value is -0.91. On to `Cn1c(=O)c2c(ncn2CC(O)CO)n(C)c1=O` (stereo not given) [Dyphylline], for which the “z-score of subpopulation abundance” value is -0.61. Turning to `Cc1onc(-c2ccccc2)c1C(=O)N[C@@H]1C(=O)N2[C@@H]1SC(C)(C)[C@@H]2C(=O)O` [Oxacillin sodium monohydrate], the “z-score of subpopulation abundance” value was found to be 0.41. For the molecule `CN1C[C@@H]2C[C@H]1CN2c1cc2c(cc1F)c(=O)c(C(=O)O)cn2C1CC1` [Danofloxacin Mesylate], the “z-score of subpopulation abundance” value amounted to 0. The figure for `O=C(O)Cc1ccccc1Nc1c(Cl)cccc1Cl` [Diclofenac Diethylamine] is -1.81; for `N[C@@H]1CONC1=O` [D-Cycloserine] it is -0.3; for `Cc1ccc(-c2ncc(Cl)cc2-c2ccc(S(C)(=O)=O)cc2)cn1` [Etoricoxib] it is 0.52. For the molecule `O=C1[C@H]2CCCC[C@H]2C(=O)N1CCCCN1CCN(c2nsc3ccccc23)CC1` [Perospirone hydrochloride], the “z-score of subpopulation abundance” value was -0.02. With `CCN1CCN(c2cc3c(cc2F)c(=O)c(C(=O)O)cn3C2CC2)CC1` [Enrofloxacin], the “z-score of subpopulation abundance” value was 0. With `CN1CCN(CCCN2c3ccccc3Sc3ccc(C(F)(F)F)cc32)CC1` [Trifluoperazine 2HCl] the figure was 0.11; with `COC(=O)C1=C(C#N)NC(C)=C(C(=O)OC(C)C)C1c1cccc([N+](=O)[O-])c1` (stereo not given) [Nilvadipine], -0.73; with `Cc1cnc(NC(=O)C2=C(O)c3ccccc3S(=O)(=O)N2C)s1` [Meloxicam], -0.26. The figure for `CNCC[C@H](Oc1cccc2ccccc12)c1cccs1` [Duloxetine HCl] is 0.1; for `c1ccc(-c2ccc(C(c3ccccc3)n3ccnc3)cc2)cc1` (stereo not given) [Bifonazole] it is 0.46. In the case of `COc1ccc2c(c1)c(CC(=O)OCC(=O)O)c(C)n2C(=O)c1ccc(Cl)cc1` [Acemetacin], the “z-score of subpopulation abundance” value is 0.2. Regarding `C[C@]12CCC3=C4CCC(=O)C=C4CC[C@H]3[C@@H]1CC[C@@]2(O)CC#N` [Dienogest], the “z-score of subpopulation abundance” value is -0.39. In the case of `COCCCOc1ccnc(C[S+]([O-])c2nc3ccccc3[nH]2)c1C` (stereo not given) [Rebeprazole sodium], the “z-score of subpopulation abundance” value stood at 0.75.
